Results filed as inconclusive are left out. Activity calls are given as the source filed them. Calls come from the whole dose curve; as a rule, active = well fitted curve in the direction sought with a large enough effect; inconclusive = small, poorly fitted or top-dose-only effect, or another doubt; inactive = no such curve, though single readings can be large; an effect the other way counts as inactive or inconclusive.
Legend:
[1] = Quantitative High-Throughput drug screen in 47 multiple myeloma cell lines against the NCATS MIPE library collection: ARD_JJKsccE7 cell viability assay (AID 1918929; note: potency is the fitted concentration of half-maximal effect)
Summary of the method: (§1)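 Myeloma cell lines, 500 cells per well, exposed to MIPE 4.0 library compounds for 48 h at 37C, 5% CO2. Viability from ATP by CellTiter-Glo luminescence; normalised to DMSO (100%) and media-only (0%) wells.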

[2] = Quantitative High-Throughput drug screen in 47 multiple myeloma cell lines against the NCATS MIPE library collection: Karpas620_DSMZ cell viability assay (AID 1918959); note: nearly all actives have a fitted effect of over 30% in size; note: potency is the fitted concentration of half-maximal effect
Summary of the method: as §1

[3] = Quantitative High-Throughput drug screen in 47 multiple myeloma cell lines against the NCATS MIPE library collection: KMM1_JCRB cell viability assay (AID 1918960); note: nearly all actives have a fitted effect of over 30% in size; note: potency is the fitted concentration of half-maximal effect
Summary of the method: (§2)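 Myeloma cells, 500 per well, were exposed to MIPE 4.0 drugs by pin transfer for 48 h at 37 °C, 5% CO2. Viability was read as ATP luminescence with CellTiter-Glo, normalised to DMSO-only (100%) and medium-only (0%) wells.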

[4] = Quantitative High-Throughput drug screen in 47 multiple myeloma cell lines against the NCATS MIPE library collection: KHM11_PLB cell viability assay (AID 1918962); note: potency is the fitted concentration of half-maximal effect; nearly all actives have a fitted effect of over 35% in size
Summary of the method: as §1

[5] = Quantitative High-Throughput drug screen in 47 multiple myeloma cell lines against the NCATS MIPE library collection: JIM1_ECACC cell viability assay (AID 1918964; note: potency is the fitted concentration of half-maximal effect)
Summary of the method: as §1

[6] = Quantitative High-Throughput drug screen in 47 multiple myeloma cell lines against the NCATS MIPE library collection: INA6_PLB cell viability assay (AID 1918965; note: nearly all actives have a fitted effect of over 55% in size; note: potency is the fitted concentration of half-maximal effect)
Summary of the method: as §1

[7] = Quantitative High-Throughput drug screen in 47 multiple myeloma cell lines against the NCATS MIPE library collection: Karpas25_ECACC cell viability assay (AID 1918968; note: nearly all actives have a fitted effect of over 35% in size; note: potency is the fitted concentration of half-maximal effect)
Summary of the method: as §1

[8] = Quantitative High-Throughput drug screen in 47 multiple myeloma cell lines against the NCATS MIPE library collection: KMS27_JCRB cell viability assay (AID 1918970); note: nearly all actives have a fitted effect of over 30% in size; note: potency is the fitted concentration of half-maximal effect
Summary of the method: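 Each line is seeded at 500 cells per well and treated with library compounds for 48 hours under 37 °C, 5% CO2. CellTiter-Glo is then added for 5 min at room temperature before median relative luminescence is recorded.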

[9] = Quantitative High-Throughput drug screen in 47 multiple myeloma cell lines against the NCATS MIPE library collection: Delta47_JCRB cell viability assay (AID 1918925; note: nearly all actives have a fitted effect of over 45% in size; note: potency is the fitted concentration of half-maximal effect)
Summary of the method: as §1

[10] = Quantitative High-Throughput drug screen in 47 multiple myeloma cell lines against the NCATS MIPE library collection: ARP1_JJKsccF8 cell viability assay (AID 1918928; note: nearly all actives have a fitted effect of over 40% in size; note: potency is the fitted concentration of half-maximal effect)
Summary of the method: as §2

[11] = Quantitative High-Throughput drug screen in 47 multiple myeloma cell lines against the NCATS MIPE library collection: H1112_PLB cell viability assay (AID 1918967; note: nearly all actives have a fitted effect of over 30% in size; note: potency is the fitted concentration of half-maximal effect)
Summary of the method: as §1

[12] = Quantitative High-Throughput drug screen in 47 multiple myeloma cell lines against the NCATS MIPE library collection: KMS12BM_JCRB cell viability assay (AID 1918971); note: nearly all actives have a fitted effect of over 35% in size; note: potency is the fitted concentration of half-maximal effect
Summary of the method: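 Relative luminescence from CellTiter-Glo served as the viability signal, referenced to DMSO-treated (100%) and cell-free medium (0%) controls. Treatment lasted 48 hours at 37C with 500 cells per well.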

[13] = Quantitative High-Throughput drug screen in 47 multiple myeloma cell lines against the NCATS MIPE library collection: KMS12PE_JCRB cell viability assay (AID 1918972); note: nearly all actives have a fitted effect of over 30% in size; note: potency is the fitted concentration of half-maximal effect
Summary of the method: as §1

[14] = Quantitative High-Throughput drug screen in 47 multiple myeloma cell lines against the NCATS MIPE library collection: KMS20_JCRB cell viability assay (AID 1918973); note: nearly all actives have a fitted effect of over 45% in size; note: potency is the fitted concentration of half-maximal effect
Summary of the method: as §1

[15] = Quantitative High-Throughput drug screen in 47 multiple myeloma cell lines against the NCATS MIPE library collection: EJM_DSMZ cell viability assay (AID 1918926; note: nearly all actives have a fitted effect of over 30% in size; note: potency is the fitted concentration of half-maximal effect)
Summary of the method: as §1

[16] = Quantitative High-Throughput drug screen in 47 multiple myeloma cell lines against the NCATS MIPE library collection: AMO1_DSMZ cell viability assay (AID 1918927; note: nearly all actives have a fitted effect of over 30% in size; note: potency is the fitted concentration of half-maximal effect)
Summary of the method: as §1

[17] = Quantitative High-Throughput drug screen in 47 multiple myeloma cell lines against the NCATS MIPE library collection: JJN3_DSMZ cell viability assay (AID 1918966; note: nearly all actives have a fitted effect of over 50% in size; note: potency is the fitted concentration of half-maximal effect)
Summary of the method: as §1

[18] = Quantitative High-Throughput drug screen in 47 multiple myeloma cell lines against the NCATS MIPE library collection: Karpas417_ECACC cell viability assay (AID 1918961); conditions: Karpas417 myeloma viability, CellTiter-Glo ATP luminescence, 48 h; viability (% of DMSO): at 45.8 µM (top of the series)
Summary of the method: as §1

[19] = Quantitative High-Throughput drug screen in 47 multiple myeloma cell lines against the NCATS MIPE library collection: JIM3_ECACC cell viability assay (AID 1918963; note: nearly all actives have a fitted effect of over 35% in size; note: potency is the fitted concentration of half-maximal effect)
Summary of the method: as §1

Structure (SMILES)	Potency [1]	Potency [2]	Potency [3]	Potency [4]	Potency [5]	Potency [6]	Potency [7]	Potency [8]	Potency [9]	Potency [10]	Potency [11]	Potency [12]	Potency [13]	Potency [14]	Potency [15]	Potency [16]	Potency [17]	Potency [18]	Potency [19]	viability (% of DMSO) [18]
Cc1cnc(-c2cnc(NCCNc3ccc(C#N)cn3)nc2-c2ccc(Cl)cc2Cl)[nH]1	inactive	inactive	inactive	16.6 µM (active)	inactive	2.35 µM (active)	5.9 µM (active)	inactive												
COc1c(N2C[C@@H]3CCCN[C@H]3C2)c(F)cc2c(=O)c(C(=O)O)cn(C3CC3)c12		inactive						18.7 µM (active)	inactive	37.2 µM (active)	inactive	14.8 µM (active)	inactive	inactive						
C=C1C(=CC=C2CCCC3(C)[C@@H]([C@H](C)C=CC=CC(O)(CC)CC)CC[C@@H]23)C[C@@H](O)C[C@@H]1O (some centres undefined)	16.6 µM (active)	20.9 µM (active)	20.9 µM (active)		16.6 µM (active)			29.6 µM (active)		20.9 µM (active)	23.5 µM (active)	20.9 µM (active)	14.8 µM (active)		18.7 µM (active)	14.8 µM (active)	18.7 µM (active)			
Cc1nc2ccc(CN(C)c3ccc(C(=O)N[C@@H](CCC(=O)O)C(=O)O)s3)cc2c(=O)[nH]1		inactive						0.264 µM (active)		0.0209 µM (active)	inactive		0.0662 µM (active)		inactive	0.0662 µM (active)		inactive	0.0935 µM (active)	
C[C@]12CC[C@H](O)CC1=CCC1C2CC[C@]2(C)C(n3cnc4ccccc43)=CCC12 (some centres undefined)	inactive	inactive	inactive				inactive	inactive			inactive	18.7 µM (active)	inactive	inactive		inactive			inactive	109% (active)
Cc1cn2cc(C(=O)N(C)CCO)cc(N[C@@H]3CCOc4cccc(C)c43)c2n1		inactive	inactive					inactive	inactive	inactive			inactive	inactive		inactive			inactive	
OCc1ccc(-c2ccc(-c3ccc(CO)s3)o2)s1	inactive	inactive	inactive	6.62 µM (active)	inactive	2.64 µM (active)	3.72 µM (active)	0.0118 µM (active)	20.9 µM (active)	18.7 µM (active)	16.6 µM (active)	23.5 µM (active)	0.235 µM (active)	1.87 µM (active)	11.8 µM (active)		16.6 µM (active)		16.6 µM (active)	
NC1(Cc2ccc(Cl)cc2)CCN(c2ncnc3[nH]ccc23)CC1	0.935 µM (active)		3.72 µM (active)	2.96 µM (active)		3.72 µM (active)	1.87 µM (active)	4.69 µM (active)	0.935 µM (active)	2.96 µM (active)		18.7 µM (active)	3.72 µM (active)	3.32 µM (active)		2.09 µM (active)	13.2 µM (active)			
O=C(C=Cc1c(C(=O)O)[nH]c2cc(Cl)cc(Cl)c12)Nc1ccccc1	inactive	inactive	inactive		inactive	inactive		inactive	inactive	inactive	inactive	inactive	inactive	inactive	inactive		inactive	inactive	inactive	
O=C(O)CCCc1c[nH]c2ccccc12	inactive	inactive	inactive			inactive	inactive	inactive	inactive		inactive		inactive		inactive				inactive	
NC(=O)c1c(OCc2c(F)cc(Br)cc2F)nsc1NC(=O)NCCCCN1CCCC1	inactive	inactive	inactive	9.35 µM (active)		18.7 µM (active)	8.33 µM (active)	inactive	7.43 µM (active)		16.6 µM (active)	18.7 µM (active)		7.43 µM (active)	20.9 µM (active)		20.9 µM (active)	inactive	26.4 µM (active)	
CC(C)(C)c1cc(NC(=O)Nc2ccc(-c3cn4c(n3)sc3cc(OCCN5CCOCC5)ccc34)cc2)no1		inactive				3.32 µM (active)	13.2 µM (active)					16.6 µM (active)			18.7 µM (active)					
O=C(NCCCNc1nc(Nc2cccc(NC(=O)N3CCCC3)c2)ncc1I)c1cccs1		inactive	inactive	1.32 µM (active)		0.662 µM (active)		inactive	4.69 µM (active)	16.6 µM (active)	9.35 µM (active)	18.7 µM (active)	inactive	3.32 µM (active)	14.8 µM (active)		16.6 µM (active)		5.26 µM (active)	

Reference: PubChem BioAssay (NCATS)
